Source: PubChem
NOMO-1 viab: STK33 inhibitor candidate reducing NOMO-1 cell viability | NOMO-1 AML viability, CellTiter-Glo luminescence, 72 h | AID 2330 | 37,000 compounds, 7.5% hits | inhibition, % (concentration not given with the values); in the data active = inhibition above about 80%
STK33 inh: human STK33 kinase inhibition; inhibition, % at 12.5 µM; AID 2322; 27,000 compounds, 0.44% hits; ADP-Glo luminescence, MBP substrate; Q9BYT3; in the data active = inhibition above about 20%
Target sequence (Q9BYT3 whole entry, looked up): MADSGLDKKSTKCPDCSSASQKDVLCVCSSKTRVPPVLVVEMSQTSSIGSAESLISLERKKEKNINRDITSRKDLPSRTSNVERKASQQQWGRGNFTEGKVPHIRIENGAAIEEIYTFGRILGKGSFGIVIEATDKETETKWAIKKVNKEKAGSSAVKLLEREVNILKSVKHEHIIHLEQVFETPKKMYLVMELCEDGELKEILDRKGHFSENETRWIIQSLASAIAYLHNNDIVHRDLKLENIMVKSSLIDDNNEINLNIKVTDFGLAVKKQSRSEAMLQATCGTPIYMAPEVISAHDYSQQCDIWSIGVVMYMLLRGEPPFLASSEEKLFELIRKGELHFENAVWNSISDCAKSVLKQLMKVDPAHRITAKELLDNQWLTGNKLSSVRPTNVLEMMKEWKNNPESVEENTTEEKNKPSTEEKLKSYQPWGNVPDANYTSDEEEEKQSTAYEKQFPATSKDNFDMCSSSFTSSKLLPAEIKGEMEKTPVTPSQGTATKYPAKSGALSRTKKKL
PD-1 reversal: reversal of PD-1 mediated T-cell inhibition; primary human CD4 T cells, PD-L1 beads, CellTiter-Glo 96 h; activation, % (test concentration not listed); 29,000 tested, under 10 active; call rule not given here
Hits are given with their value. The full list was thinned out, with hits kept by preference.

`C[C@H]1CN([C@@H](C)CO)C(=O)c2cc(NC(=O)Nc3ccc(C(F)(F)F)cc3)ccc2O[C@@H]1CN(C)C(=O)Nc1ccc(C(F)(F)F)cc1` gave NOMO-1 viab 122 and PD-1 reversal inactive.
COc1ccc(NC(=O)Nc2cccc3c2O[C@H](CN(C)Cc2ccc(C(=O)Nc4ccccc4N)cc2)[C@H](C)CN([C@@H](C)CO)C3=O)cc1 was read as NOMO-1 viab 127 and PD-1 reversal inactive.
Screening C[C@@H]1CN([C@@H](C)CO)C(=O)Cc2cc(NC(=O)Nc3ccccc3)ccc2O[C@@H]1CN(C)Cc1ccc(-c2ccccc2)cc1 returned NOMO-1 viab inactive, STK33 inh inactive and PD-1 reversal inactive.
Screening O=C(NCc1ccco1)c1cc2nc(-c3cccs3)cc(C(F)(F)Cl)n2n1 returned NOMO-1 viab inactive, STK33 inh inactive and PD-1 reversal inactive.
For Cc1ccc(S(=O)(=O)Nc2ccc3c(c2)C(=O)N([C@H](C)CO)C[C@H](C)[C@@H](CN(C)Cc2ccc4c(c2)OCO4)OCCCC[C@@H](C)O3)cc1 the results were NOMO-1 viab inactive and STK33 inh inactive.
`C[C@@H]1CN([C@H](C)CO)C(=O)Cc2cc(NC(=O)Nc3ccc(C(F)(F)F)cc3)ccc2O[C@H]1CN(C)Cc1ccc(Oc2ccccc2)cc1` gave NOMO-1 viab 112.2 and STK33 inh inactive.
Screening C[C@H](CO)N1C[C@H](C)[C@H](CN(C)Cc2ccccc2)Oc2ccc(NS(=O)(=O)c3ccc(Cl)cc3)cc2C1=O returned NOMO-1 viab inactive, STK33 inh inactive and PD-1 reversal inactive.
Screening COc1ccc(CN(C)C[C@@H]2Oc3c(NC(=O)C4CCCCC4)cccc3C(=O)N([C@@H](C)CO)C[C@H]2C)cc1 returned NOMO-1 viab 98.0 and PD-1 reversal inactive.
O=c1c2c(nc(NCCCO)n1Cc1ccccc1)-c1ccccc1CC21CCCC1 was read as STK33 inh inactive.
For c1cncc(-c2nc3c4c5c(sc4ncn3n2)CCCC5)c1 the results were NOMO-1 viab inactive and PD-1 reversal inactive.
`COc1ccc(CCNC(=S)Nc2ccncc2)cc1OC` gave NOMO-1 viab 113, STK33 inh inactive and PD-1 reversal inactive.
C[C@@H]1CN([C@@H](C)CO)C(=O)c2cc(NC(=O)Cc3cn(C)c4ccccc34)ccc2O[C@H]1CN(C)Cc1ccncc1 was read as NOMO-1 viab 109 and PD-1 reversal inactive.
Screening CCCC(O)c1c(O)cccc1C1(O)CC(=O)C/C1=C\C(O)CC(=O)O (stereo unspecified) returned NOMO-1 viab 121, STK33 inh inactive and PD-1 reversal inactive.
For O=C(CCCN1C(=O)c2cccc3cccc(c23)C1=O)Nc1ccccc1Br the results were NOMO-1 viab inactive and STK33 inh inactive.
COC(=O)c1ccc(C(=O)OC)c(NC(=O)COc2ccc3oc4c(c3c2)CCCC4)c1 was read as NOMO-1 viab inactive and STK33 inh inactive.
Screening COc1cccc(/C=C/C(=O)O)c1C(C)C returned NOMO-1 viab inactive and STK33 inh inactive.
For C[C@H]1CN([C@@H](C)CO)C(=O)c2cc(NC(=O)Nc3ccc(C(F)(F)F)cc3)ccc2O[C@@H]1CN(C)C(=O)Nc1ccc(F)cc1 the results were NOMO-1 viab inactive and PD-1 reversal inactive.
Screening Cc1nc(SCC(=O)c2ccccc2)c(C#N)c(-c2cccc(Cl)c2)c1C(=O)Nc1ccccc1 returned NOMO-1 viab inactive and STK33 inh inactive.
Screening C[C@@H]1CN([C@H](C)CO)C(=O)c2cc(NC(=O)Nc3cccc4ccccc34)ccc2O[C@H]1CN(C)Cc1ccc(C(=O)Nc2ccccc2N)cc1 returned NOMO-1 viab inactive and PD-1 reversal inactive.
`COc1ccc(Cl)cc1NC(=O)C(C)n1cc([N+](=O)[O-])cn1` (stereo unspecified) gave NOMO-1 viab inactive, STK33 inh inactive and PD-1 reversal inactive.
`CNc1cc(NC)c2ncnc3c2c1C(=O)c1ccccc1-3` gave NOMO-1 viab inactive and PD-1 reversal inactive.
Screening CC(C)NC(=O)Nc1ccc2c(c1)CC(=O)N([C@@H](C)CO)C[C@H](C)[C@H](CN(C)Cc1ccc(C(F)(F)F)cc1)O2 returned NOMO-1 viab inactive, STK33 inh inactive and PD-1 reversal inactive.
`O=C(CSc1nnc(-c2ccncc2)n1-c1ccc(F)cc1)c1ccccc1` gave NOMO-1 viab inactive, STK33 inh inactive and PD-1 reversal inactive.
Screening Cc1ccc2cc3c(nc2c1)N(c1ccccc1)CC3 returned NOMO-1 viab inactive and PD-1 reversal inactive.
C[C@@H]1CN([C@@H](C)CO)C(=O)Cc2cc(NS(=O)(=O)c3cccs3)ccc2O[C@@H]1CN(C)Cc1ccc(Oc2ccccc2)cc1 was read as NOMO-1 viab 97 and PD-1 reversal inactive.
Screening O=C1S/C(=C\c2ccc(N3CCOCC3)o2)C(=O)N1c1ccccc1 returned NOMO-1 viab 132 and PD-1 reversal inactive.
For CCC(C)C(=O)c1c(O)cc2c(c1O)CC(CC=C(C)C)C(C)(C)O2 (stereo unspecified) the results were NOMO-1 viab 88, STK33 inh inactive and PD-1 reversal inactive.
`N#CC1=C(N)S[C@H](C(=O)c2ccccc2)[C@H]1c1ccc(Br)c(F)c1` gave NOMO-1 viab inconclusive and PD-1 reversal inactive.
Screening C[C@@H]1CN([C@@H](C)CO)C(=O)c2cc(NS(=O)(=O)c3ccccc3)ccc2O[C@@H]1CN(C)Cc1ccc(Cl)c(Cl)c1 returned NOMO-1 viab 103, STK33 inh inactive and PD-1 reversal inactive.
`Cc1ccc(S(=O)(=O)Nc2ccc3c(c2)CC(=O)N([C@H](C)CO)C[C@H](C)[C@H](CN(C)Cc2ccc4c(c2)OCO4)O3)cc1` gave NOMO-1 viab inactive, STK33 inh inactive and PD-1 reversal inactive.
Screening C[C@@H]1CN([C@H](C)CO)C(=O)c2cc(N(C)C)ccc2O[C@H]1CN(C)Cc1ccc(Cl)c(Cl)c1 returned NOMO-1 viab 96.7 and PD-1 reversal inactive.
For Cc1cccc(-c2nnc(SCC(=O)Nc3cc(C(F)(F)F)cc(C(F)(F)F)c3)n2C)c1 the results were NOMO-1 viab inactive, STK33 inh inactive and PD-1 reversal inactive.
For C[C@@H]1CN([C@@H](C)CO)C(=O)Cc2cc(NC(=O)c3ccncc3)ccc2O[C@@H]1CN(C)Cc1ccc(C(=O)Nc2ccccc2N)cc1 the results were NOMO-1 viab inactive and PD-1 reversal inactive.
CC(C)S(=O)(=O)N[C@@H]1CCN(Cc2ccc(OCCO)cc2)C1 was read as STK33 inh inactive.
For C[C@H](CO)N1C[C@H](C)[C@@H](CN(C)Cc2ccc3c(c2)OCO3)Oc2c(NC(=O)Nc3ccc4c(c3)OCO4)cccc2C1=O the results were NOMO-1 viab inactive and PD-1 reversal inactive.
Screening C[C@H](CO)N1C[C@H](C)[C@H](CN(C)Cc2ccc(C(=O)Nc3ccccc3N)cc2)Oc2ccc(NC(=O)Nc3cccc4ccccc34)cc2CC1=O returned NOMO-1 viab 141.3 and PD-1 reversal inactive.
For COc1ccc(OCc2nc3ccccc3n2Cc2ccccc2F)cc1 the results were NOMO-1 viab inactive, STK33 inh inactive and PD-1 reversal inactive.
For C[C@H](CO)N1C[C@H](C)[C@H](CN(C)C(=O)Nc2ccc(C(F)(F)F)cc2)Oc2ccc(NC(=O)Nc3ccc(C(F)(F)F)cc3)cc2CC1=O the results were NOMO-1 viab 114.
